Among the data in the supplement of paper PMC6555819 are PBM binding z-score values, retold here.

This assay has as its system RXRa homodimer (NR concentration 180 nM). Put plainly: PBM binding z-score (relative to random genomic background probes); higher = stronger binding; sequences stand for … in GC…GCGATTGACAGCGTAGAATGAAGG
A digest of the protocol: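 For binding z-scores, the reference was random background probes on custom Agilent 4×180K protein-binding microarrays. These arrays were incubated 1 h with ligand-free nuclear receptor dimers in PBS pH 7.4, 2% milk, 0.02% Triton X-100, 1 mM DTT, 0.2 mg/mL BSA and 0.4 mg/ml salmon testes DNA. Fluorescence was scanned after antibody detection of each partner (one per run) and regression-normalized.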
Sequence TTACGAAGGTGAAGGTCGTTGATCCCTCTGTAGA registered a PBM binding z-score of 1.93.

TAGTCTAGGTCATTCAGGGGCCAGTATAGAAAGC returned a PBM binding z-score of 2.96.

The sequence GCTTGTAGATCAAGGTTAAGAAAGACTAAGCTAA yielded a PBM binding z-score of 0.904.

Take GCTGCTAGGTCAGGTGGGTCAGCTAACGGGTACG: the PBM binding z-score amounted to 2.07.

With GATACAGGGTCAAGGCTAGAGTACGCGTATTGAT, the PBM binding z-score was 5.93.

Consider AACGAAAGGTCGAGGTGAGTATAGAGAAAGGGAA, for which the PBM binding z-score stood at 5.03.

In the case of AATACAGGGTAATCGTAGGCCAGAGTACGCACAG, the PBM binding z-score is 0.61.

Sequence TCGAGTAGGTTAGTAGGGGCATTCAGCCAACATA returned a PBM binding z-score of 0.366.

CCTGCTAGGGCATGGTCAGCTAATCTACAGTATG registered a PBM binding z-score of -0.195.

In turn, ACAGACAGGTGAGTGAAAGTAACTCAGCTGGACG came in with a PBM binding z-score of 0.309.

CCTCGGAGGACAGAAGGTCAGGGCTGTCCGCTTT showed a PBM binding z-score of 2.22.

CGTCCAAGGTCAATGCTAGTTCAGTGAAAGCATT showed a PBM binding z-score of 4.84.

Sequence ATCTCTAGGTAAGCCTCAGTTCAGTGAAGAACGC came in with a PBM binding z-score of 0.103.

TCGAGTAGGTTAGTCGGGGCATTCAACCAACATA registered a PBM binding z-score of 0.119.

CGAACTAGGACAAGGACAGTGAATCTCCGCACGC gave a PBM binding z-score of 0.0441.

CGTCCAAGGTCAGAGAGGTCAGTGAGTGCCGAGT showed a PBM binding z-score of 5.51.

ACAGACAGGTGCGTGAAGGTAACTCAGCTGGACG registered a PBM binding z-score of -0.0792.

For the sequence GCTCGGAGGACCAGGTCAGAGCTTTGTCCGTAGA, the PBM binding z-score was determined as 0.617.

GTACCAAGGTGAATAGGTCGTTGCTGAGTAGGCG registered a PBM binding z-score of 1.53.

Sequence TAGCCTAGGTCAAATCGGGCCAGTATACGCTATA showed a PBM binding z-score of 3.31.

The sequence ACTATTAGTTGAAACGAGGGCAACCGATAGGTTG had a PBM binding z-score of 0.792.

In turn, AGAATGAGGTTAAGAGCAGGGAAACAGAATACAT registered a PBM binding z-score of 2.46.
